Data published in PubChem BioAssay (NCATS).
Results filed as inconclusive are left out. Active and inactive are the calls of the source. Unless noted, the call rests on the fitted dose curve; in most records, active means well fitted cell-killing curve with a large enough effect; inconclusive means small, poorly fitted or top-dose-only effect; inactive means flat fitted curve, though single readings scatter.

Experiments:
[1] = Cell Viability - LYMP2-025 (AID 976); further: series mostly up to about 92 µM
How it was run: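 Human lymphoblastoid LYMP2-025 cells, 2500/well, exposed 24 h at 37 C in complete medium in 1536-well qHTS. Viability as cellular ATP by CellTiter-Glo luminescence; AC50 from Hill fits of concentration-response data.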

[2] = Cell Viability - LYMP2-002 (AID 977); further: series mostly up to about 92 µM
How it was run: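 Luminescent ATP readout (CellTiter-Glo, 30 min room temperature) after 24 h compound exposure at 37 C of a human lymphoblastoid line, 2500 cells/well. AC50 values derived by standard Hill fitting of qHTS concentration-response data.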

[3] = Cell Viability - LYMP2-006 (AID 978); further: series mostly up to about 92 µM; nearly all actives have a fitted effect of over 60% in size
How it was run: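 qHTS, 1536-well; 2500 cells/well, 5 hr 37 C; cpd 24 hr 37 C; CellTiter-Glo 30 min RT; luminescence. Tetraoctylammonium bromide pos. ctrl. AC50 via Hill eqn.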

[4] = Cell Viability - LYMP2-007 (AID 979);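 further: cells exposed to compound for 24 h before reading; nearly all actives have a fitted effect of over 60% in size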
How it was run: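 Human lymphoblastoid LYMP2-007 cells (2500/well) preincubated 5 h at 37 C, then treated 24 h at 37 C in complete medium. Viability by CellTiter-Glo ATP luminescence after 30 min at room temperature; AC50 from Hill fits.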

[5] = Cell Viability - LYMP2-008 (AID 980); further: nearly all actives have a fitted effect of over 60% in size
How it was run: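 LYMP2-008 lymphoblastoid cells (2500/well) plated 5 h, then treated 24 h at 37 C in complete medium. Viability read as intracellular ATP by CellTiter-Glo luminescence after 30 min at room temperature; AC50 from Hill fits.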

[6] = Cell Viability - LYMP2-010 (AID 981); further: nearly all actives have a fitted effect of over 55% in size; further: potency means the concentration at half of the fitted maximal effect
How it was run: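 Human lymphoblastoid LYMP2-010 cells (2500/well) treated 24 h at 37 C in complete medium; viability read as intracellular ATP by CellTiter-Glo luminescence. AC50 from Hill fits of concentration-response data; tetraoctylammonium bromide positive control.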

[7] = Cell Viability - LYMP2-012 (AID 982);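 further: cellular ATP by luciferase luminescence where a drop means cytotoxicity; cells exposed to compound for one day before reading; nearly all actives have a fitted effect of over 55% in size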
[8] = Cell Viability - LYMP2-014 (AID 983); further: series mostly up to about 92 µM; nearly all actives have a fitted effect of over 50% in size
How it was run: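 LYMP2-014 human lymphoblastoid cells, 2500/well, treated 24 h at 37 C in complete medium; viability by CellTiter-Glo ATP luminescence after 30 min at room temperature. AC50 from Hill fits of qHTS concentration-response; tetraoctylammonium bromide positive control.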

[9] = Cell Viability - LYMP2-018 (AID 985);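 further: compound exposure lasted 24 hr at 37 °C; nearly all actives have a fitted effect of over 50% in size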
How it was run: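 Human lymphoblastoid LYMP2-018 cells, 2500/well, settled 5 hr at 37 C then exposed to compound 24 hr at 37 C; intracellular ATP measured by CellTiter-Glo luminescence. AC50 from Hill-equation concentration-response fits.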

[10] = Cell Viability - LYMP2-020 (AID 986); further: series mostly up to about 92 µM; nearly all actives have a fitted effect of over 55% in size
How it was run: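 Human lymphoblastoid LYMP2-020 cells (2500/well) preincubated 5 h at 37 C, then treated 24 h at 37 C. Viability measured as intracellular ATP by CellTiter-Glo luminescence after 30 min at room temperature; AC50 from Hill fits.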

[11] = Cell Viability - LYMP2-022 (AID 987); further: nearly all actives have a fitted effect of over 55% in size
How it was run: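 LYMP2-022 lymphoblastoid cells (2500/well, complete medium) were treated with compounds for 24 hours at 37 C; intracellular ATP was then read by CellTiter-Glo luminescence after 30 min at room temperature. AC50 values were derived from Hill-equation fits.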

[12] = Cell Viability - LYMP2-024 (AID 988); further: nearly all actives have a fitted effect of over 60% in size
How it was run: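 Human lymphoblastoid LYMP2-024 cells (2500/well) rested 5 hr, then treated with compound for 24 hr at 37 C in complete medium. Viability was measured as intracellular ATP by CellTiter-Glo luminescence. AC50 values came from Hill-equation fits.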

[13] = Cell Viability - LYMP2-026 (AID 989); further: nearly all actives have a fitted effect of over 50% in size
How it was run: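 Human lymphoblastoid LYMP2-026 cells, 2500/well, exposed to compound 24 h at 37 C in complete medium. Viability as intracellular ATP by CellTiter-Glo luminescence; AC50 from Hill fits of qHTS concentration-response.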

[14] = Cell Viability - LYMP1-002 - Assay at 24 hr (AID 993)
How it was run: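 Human lymphoblastoid LYMP1-002 cells (2500/well) treated 24 h at 37 °C; viability as intracellular ATP by CellTiter-Glo luminescence. Tetraoctylammonium bromide as positive control; AC50 from Hill-equation fits of qHTS concentration-response.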

[15] = qHTS Assay for Identification of Small Molecule Inducers of Hypoxia Response (AID 2120; active means well fitted curve in the direction sought with a large enough effect in the signal ratio, with a control signal flat, not every such curve was filed as active; the % refers to the signal ratio)
How it was run: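 HRE-bla ME-180 cells in Opti-MEM with 0.5% dialyzed FBS, pre-plated 4-5 h, then compound titration for 17 h at 37 degrees Celsius. CCF4 loaded 2.5 h at room temperature; 460/530 nm ratio gave %Activity and AC50 for induction.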

[16] = Cell Viability - LYMP2-016 (AID 984); further: nearly all actives have a fitted effect of over 55% in size
How it was run: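 qHTS, 1536-well: 2500 LYMP2-016 cells/well, 5 hr 37 C, compound added, 24 hr 37 C, CellTiter-Glo 30 min RT, luminescence. Tetraoctylammonium bromide positive control. AC50 via Hill fit.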

[17] = Cell Viability - LYMP1-002 - Assay at 40 hr (AID 994); further: nearly all actives have a fitted effect of over 60% in size
How it was run: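 LYMP1-002 human lymphoblastoid cells (2500/well, complete medium) were treated with compounds for 40 hr at 37 C. Intracellular ATP was measured by CellTiter-Glo luminescence, and AC50 values came from Hill-equation fits of concentration-response data; tetraoctylammonium bromide was the positive control.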

[18] = biological target: Estrogen receptor (Homo sapiens) (UniProt P03372); assay: qHTS assay for small molecule antagonists of estrogen receptor alpha signaling (AID 588513; active means well fitted curve in the direction sought with a large enough effect in the signal ratio, with a control signal flat, not every such curve was filed as active; the % refers to the signal ratio)
How it was run: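 Beta-lactamase reporter, antagonist mode, HEK 293 GripTite cells; 0.5nM E2 stimulus, 18 h, 37 C; CCF4 dye 2 h RT; fluorescence. IC50 and efficacy from Hill fits, normalized to E2 and DMSO.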

[19] = biological target: Estrogen receptor (Homo sapiens) (UniProt P03372); assay: qHTS assay for small molecule agonists of estrogen receptor alpha signaling (AID 588514; calls by dose curve; further: nearly all actives have a fitted effect of over 70% in size)
How it was run: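 ER-alpha-UAS-bla GripTite HEK293 cells, 5000/well in 2% charcoal/dextran-stripped FBS medium, treated with compound titrations 18 h at 37 C. CCF4 beta-lactamase read by fluorescence after 2 h RT; normalised to 20 nM 17-beta-estradiol (100%) and DMSO (0%), Hill fit for EC50 and efficacy.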

Measured: Potency

Chain of Estrogen receptor (Homo sapiens) (P03372 whole entry, looked up): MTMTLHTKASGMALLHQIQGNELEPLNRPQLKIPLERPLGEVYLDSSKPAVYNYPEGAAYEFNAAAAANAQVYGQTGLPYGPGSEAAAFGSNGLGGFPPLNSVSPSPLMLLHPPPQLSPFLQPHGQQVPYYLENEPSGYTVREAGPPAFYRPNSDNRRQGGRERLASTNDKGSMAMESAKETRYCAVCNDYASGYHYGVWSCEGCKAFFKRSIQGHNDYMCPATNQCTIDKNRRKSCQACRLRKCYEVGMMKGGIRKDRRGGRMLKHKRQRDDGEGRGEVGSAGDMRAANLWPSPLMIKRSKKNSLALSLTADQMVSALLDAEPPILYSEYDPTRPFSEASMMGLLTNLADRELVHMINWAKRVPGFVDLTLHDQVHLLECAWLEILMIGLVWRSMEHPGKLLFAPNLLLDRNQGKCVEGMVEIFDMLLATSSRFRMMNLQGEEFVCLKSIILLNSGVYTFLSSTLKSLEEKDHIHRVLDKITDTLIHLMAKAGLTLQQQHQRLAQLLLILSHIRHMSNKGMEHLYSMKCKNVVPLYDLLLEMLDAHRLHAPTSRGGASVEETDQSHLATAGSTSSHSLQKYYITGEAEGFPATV

CC/C(C)=N/O
not listed: [16] | [17] | [18] | [19]
inactive: all other assays above

CCC(=O)/C=C/C1C(C)=CCCC1(C)C (centres undefined)
active: [6] 50.1 µM
not listed: [4] | [7] | [11] | [12] | [18] | [19]
inactive: all other assays above

CC(C)Cc1nccs1
not listed: [10] | [18] | [19]
inactive: all other assays above

O=C(O)c1ccccc1Cl
not listed: [4] | [10] | [18] | [19]
inactive: all other assays above

CC(=O)c1ccccn1
not listed: [4] | [16] | [18] | [19]
inactive: all other assays above

c1ccc(Nc2ccccc2)cc1
not listed: [10] | [16] | [17] | [18] | [19]
inactive: all other assays above

CCCCC(CC)CNCC(CC)CCCC (centres undefined)
not listed: [16] | [18] | [19]
inactive: all other assays above

Cc1cccc(C)c1[N+](=O)[O-]
not listed: [4] | [14] | [18] | [19]
inactive: all other assays above

CC(=O)c1ccc([N+](=O)[O-])cc1
not listed: [4] | [16] | [18] | [19]
inactive: all other assays above

C=CCn1c(=O)n(CC=C)c(=O)n(CC=C)c1=O
not listed: [4] | [18] | [19]
inactive: all other assays above

CC(C)(C)OC=O
inactive: [1] | [2] | [3] | [4] | [5] | [14] | [17] | [15]

C[C@@H]1O[C@@H](O[C@@H]2[C@@H](O)[C@H](OCCc3ccc(O)c(O)c3)O[C@H](CO[C@@H]3O[C@H](CO)[C@@H](O)[C@H](O)[C@H]3O)[C@H]2OC(=O)/C=C/c2ccc(O)c(O)c2)[C@H](O)[C@H](O)[C@H]1O
not listed: [6] | [18] | [19]
inactive: all other assays above

CC1CCC2CC1C2(C)C (centres undefined)
not listed: [4] | [10] | [13] | [14] | [18] | [19]
inactive: all other assays above

O=C(O)c1ccc(CO)o1
not listed: [4] | [6] | [7] | [12] | [18] | [19]
inactive: all other assays above

C1CCCC1
not listed: [12] | [16] | [17] | [18] | [19]
inactive: all other assays above

O=C1OC(=O)c2c(Br)c(Br)c(Br)c(Br)c21
not listed: [16] | [18] | [19]
inactive: all other assays above

Cc1cc(C(=O)O)ccc1[N+](=O)[O-]
not listed: [4] | [10] | [18] | [19]
inactive: all other assays above

COC(=O)CCCC(=O)OC
not listed: [10] | [14] | [18] | [19]
inactive: all other assays above

N#Cc1ccccc1
not listed: [4] | [18] | [19]
inactive: all other assays above

O=C(O)c1ccccc1[N+](=O)[O-]
not listed: [4] | [18] | [19]
inactive: all other assays above

CCOCCO
not listed: [10] | [17] | [18] | [19]
inactive: all other assays above

C1CCOC1
not listed: [10] | [13] | [17] | [18] | [19]
inactive: all other assays above

CN(C)c1cccc(O)c1
not listed: [10] | [18] | [19]
inactive: all other assays above

NS(=O)(=O)O
not listed: [4] | [16] | [18] | [19]
inactive: all other assays above

ON=C1CCCCC1
not listed: [10] | [18] | [19]
inactive: all other assays above

c1ccc2[nH]cnc2c1
not listed: [4] | [18] | [19]
inactive: all other assays above

N#CCc1ccccc1[N+](=O)[O-]
not listed: [12] | [16] | [18] | [19]
inactive: all other assays above

O=C(O)c1ccc(C(=O)O)cc1
not listed: [14] | [16] | [18] | [19]
inactive: all other assays above

CSCCC=O
not listed: [4] | [10] | [13] | [18] | [19]
inactive: all other assays above

c1ccc(Oc2ccccc2)cc1
not listed: [4] | [18] | [19]
inactive: all other assays above

C=Cc1ccccn1
not listed: [4] | [16] | [18] | [19]
inactive: all other assays above

C=C(C)C(=O)OC
not listed: [4] | [17] | [18] | [19]
inactive: all other assays above

Cc1cc(C2(c3cc(C)c(O)cc3C)OS(=O)(=O)c3ccccc32)c(C)cc1O
not listed: [10] | [17] | [18] | [19]
inactive: all other assays above

CC(C)C=O
not listed: [10] | [12] | [18] | [19]
inactive: all other assays above

Cc1ccccc1C(=O)O
not listed: [10] | [12] | [13] | [18] | [19]
inactive: all other assays above

CC(C)N=C=NC(C)C
not listed: [4] | [12] | [15]
inactive: all other assays above
